Data reported in PubChem BioAssay (NCATS).
Unmarked numbers belong to inactive results. Results filed as inconclusive are left out. A call without a number means that no potency is given here. Active and inactive are the calls of the source. The call rests on the fitted dose curve; in most records, active means well fitted curve in the direction sought with a large enough effect; inconclusive means small, poorly fitted or top-dose-only effect, or another doubt; inactive means no such curve, though single readings can be large; an effect the other way counts as inactive or inconclusive.

Legend:
[1] = target: Glutathione peroxidase 1 (Homo sapiens) (UniProt P07203); assay: Primary qHTS Assay for Inhibitors of Recombinant Selenoprotein Glutathione Peroxidase 1 (GPX1) (AID 1845191); further: nearly all actives have a fitted effect of over 65% in size
In short: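 GR-coupled assay: compounds preincubated 30 min at room temperature with GPX1, then reaction started with CHP; final 10 nM GPX1, 1 mM GSH, 0.5 mM CHP, 0.5 mM NADPH, 100 nM GR, 0.01% BSA, pH 7.5 Tris buffer. NADPH fluorescence (340/450 nm) read at 0 and 15 min.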

[2] = target: Phospholipid hydroperoxide glutathione peroxidase GPX4 (Homo sapiens) (UniProt P36969); assay: Primary qHTS Assay for Inhibitors of Recombinant Selenoprotein Glutathione Peroxidase 4 (GPX4) (AID 1845192); further: nearly all actives have a fitted effect of over 65% in size; on activity change, negative = inhibition: series mostly up to about 50 µM
In short: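 GR-coupled assay: recombinant GPX4 preincubated 30 min with compound at room temperature; final 200 nM GPX4, 1 mM GSH, 0.5 mM cumene hydroperoxide, 0.5 mM NADPH, 100 nM GR, 0.01% BSA, pH 7.5 Tris. NADPH fluorescence (340/450 nm) read at 0 and 15 min.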

[3] = target: Luciferin 4-monooxygenase (Photinus pyralis) (UniProt P08659); assay: Primary firefly luciferase (FLuc) qHTS assay for identification of artifact compounds. (AID 1845220); further: nearly all actives have a fitted effect of over 60% in size; on activity change, negative = inhibition: series mostly up to about 54 µM
In short: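 D-luciferin and ATP (10 uM each, final) in Tris acetate buffer pH 7.6 were incubated with compounds for 15 min at room temperature. The reaction was started with 10 nM Photinus pyralis luciferase and luminescence read after 5 min. Percent inhibition was fitted to a 4-parameter Hill equation.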

[4] = Primary fluorescence-based thiol-reactive (MSTI) qHTS assay for identification of artifact compounds. (AID 1845221); further: nearly all actives have a fitted effect of over 65% in size; further: potency means the concentration at half of the fitted maximal effect;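 on activity change, negative = thiol reactive: series mostly up to about 54 µM; thiol-reactive compounds lower the probe fluorescence signal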
In short: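 Probe: MSTI 4 uM, PBS pH 7.4, 2% DMSO. Incubation 1 h, RT, light-protected. Readout fluorescence 525/598 nm.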

[5] = test system: Nanoluciferase (engineered Oplophorus gracilirostris luciferase); assay: Primary Nanoluciferase (NLuc) qHTS assay for identification of artifact compounds. (AID 1845222); further: series mostly up to about 54 µM
In short: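 Diluted conditioned medium from NLuc-expressing S16 cells treated with compounds for 15 min at room temperature, then Nano-Glo substrate added; luminescence read after 5 min. Percent inhibition versus no-enzyme and DMSO controls fitted to 4-parameter Hill equation.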

[6] = Primary redox qHTS assay for identification of artifact compounds. (AID 1845223)
In short: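 Amplex Red (25 uM) and HRP (250 mU/mL) in HBSS, with compounds for 15 min, then 250 uM DTT for 30 min, room temperature, dark. Fluorescence 525/598 nm read; normalized to DMSO and 10 uM DA3003; Hill fit.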

Glutathione peroxidase 1 (Homo sapiens), sequence (P07203 whole entry, looked up): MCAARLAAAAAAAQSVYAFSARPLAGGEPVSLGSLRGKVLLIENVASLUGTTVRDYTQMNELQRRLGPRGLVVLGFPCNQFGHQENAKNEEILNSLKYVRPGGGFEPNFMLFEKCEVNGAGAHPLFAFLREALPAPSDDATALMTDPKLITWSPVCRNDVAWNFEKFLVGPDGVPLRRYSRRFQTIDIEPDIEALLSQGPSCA
Phospholipid hydroperoxide glutathione peroxidase GPX4 (Homo sapiens), sequence (P36969 whole entry, looked up): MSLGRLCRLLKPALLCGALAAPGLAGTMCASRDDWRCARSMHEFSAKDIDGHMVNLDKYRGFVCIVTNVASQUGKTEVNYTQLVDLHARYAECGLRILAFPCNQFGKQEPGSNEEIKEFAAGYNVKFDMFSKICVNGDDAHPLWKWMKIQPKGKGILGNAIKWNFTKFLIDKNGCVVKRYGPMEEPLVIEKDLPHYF

Structure (SMILES): COC(=O)C12C(=O)C(C)=C(O)C1(C)C(C)=CC1C3(CO)CCC(O)C(C)(C)C3CCC12C (stereo unspecified)
- Potency [1]: inactive
- Potency [2]: inactive
- Potency [3]: inactive
- Potency [4]: inactive
- Potency [5]: inactive

Structure (SMILES): CC(C)=CCC/C(C)=C/CO[C@@H]1O[C@H](CO)[C@@H](OC(=O)/C=C/c2ccc(O)cc2)[C@H](O[C@@H]2O[C@@H](C)[C@H](O)[C@@H](O)[C@H]2O)[C@H]1O
- Potency [1]: inactive
- Potency [2]: inactive
- Potency [3]: inactive
- Potency [4]: inactive
- Potency [5]: inactive

Structure (SMILES): C/C(=C\C=C\C(C)C1CCC2(C)C3CCC4C(C)(C)C(=O)CCC45CC35CCC12C)C(=O)O (stereo unspecified)
- Potency [1]: inactive
- Potency [2]: inactive
- Potency [3]: inactive
- Potency [4]: inactive
- Potency [5]: inactive
- Potency [6]: inactive

Structure (SMILES): CC1(O)CC(O)C2(O)C=COC(O[C@@H]3O[C@H](CO)[C@@H](O)[C@H](O)[C@H]3O)C12 (stereo partly specified)
- Potency [1]: inactive
- Potency [2]: inactive
- Potency [3]: inactive
- Potency [4]: 11.7 µM (active)
- Potency [5]: inactive
- Potency [6]: inactive

Structure (SMILES): CC1=C(C)C(=O)OC(C(C)C2CCC3C4C5OC5C5(O)CC(OC6OC(CO)C(OC7OC(C)C(O)C(O)C7O)C(O)C6O)CC(O)C5(C)C4CCC23C)C1 (stereo unspecified)
- Potency [1]: inactive
- Potency [2]: inactive
- Potency [3]: inactive
- Potency [4]: inactive
- Potency [5]: inactive
- Potency [6]: inactive

Structure (SMILES): COc1cc(C)c(C(=O)Oc2cc(C)c(C(=O)Oc3cc(C)c(C(=O)NC(C)C(=O)O)c(O)c3)c(O[C@@H]3O[C@H](CO)[C@@H](O)[C@H](O)[C@H]3OC(C)=O)c2)c(OC)c1 (stereo partly specified)
- Potency [1]: inactive
- Potency [2]: inactive
- Potency [3]: inactive
- Potency [4]: inactive
- Potency [5]: inactive

Structure (SMILES): CCOCc1nc2c(N)nc3ccccc3c2n1CC(C)(C)O
- Potency [1]: inactive
- Potency [2]: inactive
- Potency [3]: inactive
- Potency [4]: inactive
- Potency [5]: inactive
- Potency [6]: inactive

Structure (SMILES): C=C1CC[C@@H]2[C@@](C)(CO[C@@H]3O[C@H](CO)C(O)[C@H](O)C3O)[C@H](O)CC[C@@]2(C)[C@@H]1CC/C(C)=C/CO (stereo partly specified)
- Potency [1]: inactive
- Potency [2]: inactive
- activity change, negative = inhibition [3]: -1.11% [at 11.6 µM]
- activity change, negative = thiol reactive [4]: 21.9% [at 11.5 µM]
- activity, negative = inhibition [5]: 2.18% [at 11.6 µM]

Structure (SMILES): CC(=O)O[C@H]1[C@@H](O)[C@H](O[C@H]2[C@@H]3C=CO[C@@H](O[C@H]4O[C@@H](CO)[C@H](O)[C@@H](O)[C@@H]4O)[C@@H]3[C@@]3(CO)O[C@@H]23)O[C@@H](C)[C@@H]1OC(=O)/C=C/c1ccccc1
- Potency [1]: inactive
- Potency [2]: inactive
- Potency [3]: inactive
- Potency [4]: 7.93 µM (active)
- Potency [5]: inactive

Structure (SMILES): CC1CCC2(CO)C(C(=O)O)=CCCC2C1(C)CCc1ccoc1 (stereo unspecified)
- Potency [1]: inactive
- Potency [2]: inactive
- Potency [3]: inactive
- Potency [4]: inactive
- Potency [5]: inactive

Structure (SMILES): CC1(C)CC[C@]2(C(=O)OC3OC(CO)C(O)C(O)C3O)CC[C@]3(C)C(=CCC4[C@@]5(C)CC[C@H](OC6OC(C(=O)O)C(O)C(OC7OC(CO)C(O)C(O)C7O)C6O)C(C)(C)C5CC[C@]43C)C2C1 (stereo partly specified)
- Potency [1]: inactive
- Potency [2]: inactive
- activity change, negative = inhibition [3]: 2.81% [at 11.6 µM]
- activity change, negative = thiol reactive [4]: 338% [at 11.5 µM]
- activity, negative = inhibition [5]: 2.64% [at 11.6 µM]
- redox activity (% of DA3003) [6]: 0.227% [at 11.5 µM]

Structure (SMILES): COc1ccc(CC2NCCc3c2[nH]c2ccc(C)cc32)cc1OC (stereo unspecified)
- Potency [1]: inactive
- Potency [2]: inactive
- Potency [3]: inactive
- Potency [4]: inactive
- Potency [5]: inactive

Structure (SMILES): CN1CCN(C(=O)c2ccc3cc(CCNc4ncnc5ccc(C#N)cc45)ccc3c2)CC1
- Potency [1]: inactive
- Potency [2]: inactive
- Potency [3]: inactive
- Potency [4]: inactive
- Potency [5]: inactive

Structure (SMILES): Nc1ncnc2c1ncn2CCNCCCCCO
- Potency [1]: inactive
- Potency [2]: inactive
- Potency [3]: inactive
- Potency [4]: inactive
- Potency [5]: inactive

Structure (SMILES): Cc1cc(C(=O)Nc2cccc(C(=O)Nc3cccc(C(F)(F)F)c3)c2)on1
- Potency [1]: inactive
- Potency [2]: inactive
- Potency [3]: inactive
- Potency [4]: inactive
- Potency [5]: inactive
- Potency [6]: inactive

Structure (SMILES): O=C(CO)[C@@H](O)[C@H](O[C@@H]1O[C@H](CO)[C@H](O)[C@H](O)[C@H]1O)[C@H](O)CO
- Potency [1]: inactive
- Potency [2]: inactive
- Potency [3]: inactive
- Potency [4]: inactive
- Potency [5]: inactive
- Potency [6]: inactive

Structure (SMILES): C[C@H](N)C(=O)N[C@@H](Cc1ccc(O)cc1)C(=O)N1CCC[C@H]1C(=O)NCC(=O)N[C@@H](CCCCN)C(=O)N[C@@H](Cc1ccccc1)C(N)=O
- activity, negative = inhibition [1]: 0.372% [at 9.52 µM]
- activity change, negative = inhibition [2]: -6.9% [at 9.73 µM]
- activity change, negative = inhibition [3]: 3.15% [at 11.6 µM]
- activity change, negative = thiol reactive [4]: -3.19% [at 11.5 µM]
- activity, negative = inhibition [5]: 4.39% [at 11.6 µM]
- redox activity (% of DA3003) [6]: -3.11% [at 11.5 µM]

Structure (SMILES): CC(O)CO[C@@H]1O[C@H](CO)[C@@H](O)[C@H](O)[C@H]1O (stereo partly specified)
- Potency [1]: inactive
- Potency [2]: inactive
- Potency [3]: inactive
- Potency [4]: inactive
- Potency [5]: inactive
- Potency [6]: inactive

Structure (SMILES): Cc1cccc(S(=O)(=O)N2CCC[C@@H]2CCN2CCC(C)CC2)c1
- Potency [1]: inactive
- Potency [2]: inactive
- Potency [3]: inactive
- Potency [4]: inactive
- Potency [5]: inactive
- Potency [6]: inactive

Structure (SMILES): COc1cc(O)cc(C)c1C(=O)O[C@H]1[C@@H](OC(C)=O)[C@H](n2ccc(=O)[nH]c2=O)O[C@@H]1CO
- Potency [1]: inactive
- Potency [2]: inactive
- Potency [3]: inactive
- Potency [4]: inactive
- Potency [5]: inactive
- Potency [6]: inactive
